Measurements: the supplement of paper PMC11732987, “Enantioselective OTUD7B fragment discovery through chemoproteomics screening and high-throughput optimisation” (Communications Chemistry, 2025)

What was measured:
Assay in all cases: log2 ratio of Biotin-Ahx-Ub-VS probe labelling (fragment/DMSO); higher = less target engagement (more negative = stronger competition), active = hit call of the paper (q ≤ 0.05, log2 ratio ≤ -1)
Conditions in all cases: compound concentration: 200 uM; treatment time: 3 h
[1] = target: T1, USP19 (UniProt O94966)
T1 sequence (whole entry): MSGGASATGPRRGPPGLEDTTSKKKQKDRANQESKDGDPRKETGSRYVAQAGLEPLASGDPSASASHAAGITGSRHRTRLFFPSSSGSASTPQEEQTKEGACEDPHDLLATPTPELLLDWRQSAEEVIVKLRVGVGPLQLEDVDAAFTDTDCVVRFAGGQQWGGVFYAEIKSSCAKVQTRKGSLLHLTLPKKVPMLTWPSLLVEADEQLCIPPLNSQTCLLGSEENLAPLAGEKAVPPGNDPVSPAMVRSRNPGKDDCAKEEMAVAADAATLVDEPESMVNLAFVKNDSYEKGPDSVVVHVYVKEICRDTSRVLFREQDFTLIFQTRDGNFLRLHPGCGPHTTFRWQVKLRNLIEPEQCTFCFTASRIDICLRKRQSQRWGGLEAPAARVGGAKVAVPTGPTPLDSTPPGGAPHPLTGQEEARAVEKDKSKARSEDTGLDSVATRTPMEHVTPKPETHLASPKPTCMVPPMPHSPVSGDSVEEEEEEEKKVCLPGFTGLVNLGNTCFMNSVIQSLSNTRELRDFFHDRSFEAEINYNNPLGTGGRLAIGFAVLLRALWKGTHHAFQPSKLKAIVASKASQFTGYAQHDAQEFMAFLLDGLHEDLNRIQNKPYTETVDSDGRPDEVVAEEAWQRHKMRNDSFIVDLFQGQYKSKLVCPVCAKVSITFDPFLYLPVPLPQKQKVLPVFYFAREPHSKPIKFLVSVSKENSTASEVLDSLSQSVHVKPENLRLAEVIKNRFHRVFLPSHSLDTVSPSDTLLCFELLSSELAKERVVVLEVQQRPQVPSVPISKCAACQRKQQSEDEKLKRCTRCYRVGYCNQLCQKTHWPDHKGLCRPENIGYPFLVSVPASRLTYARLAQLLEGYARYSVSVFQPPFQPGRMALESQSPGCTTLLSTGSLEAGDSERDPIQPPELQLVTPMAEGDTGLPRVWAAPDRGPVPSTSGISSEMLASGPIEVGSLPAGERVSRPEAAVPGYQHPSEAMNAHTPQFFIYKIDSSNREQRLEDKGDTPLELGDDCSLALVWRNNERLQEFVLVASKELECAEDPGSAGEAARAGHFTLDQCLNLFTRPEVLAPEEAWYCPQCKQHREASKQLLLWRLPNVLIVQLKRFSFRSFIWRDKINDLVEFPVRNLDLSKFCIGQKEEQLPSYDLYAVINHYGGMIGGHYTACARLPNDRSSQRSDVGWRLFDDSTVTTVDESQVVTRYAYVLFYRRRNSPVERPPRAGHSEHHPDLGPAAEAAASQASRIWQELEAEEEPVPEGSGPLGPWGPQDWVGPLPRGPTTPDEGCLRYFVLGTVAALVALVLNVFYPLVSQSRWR
Method in brief: (§1)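 HEK293T lysate (495 µg per sample, in Tris/CHAPS/IGEPAL buffer with protease inhibitors) was treated in triplicate with fragment at 200 µM or with DMSO for 3 h. It was then treated with Biotin-Ahx-Ub-VS (0.5 µM final) for 1 h. Labelled DUBs were NeutrAvidin-enriched, digested with LysC and trypsin, and run by diaPASEF LC-MS/MS. Spectronaut label-free quantities were global-median-normalised. Values are average log2 ratios fragment/DMSO by unpaired t-test, using proteins with ≥2 unique peptides.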

[2] = target: USP24 (UniProt Q9UPU5)
Chain of USP24 (Q9UPU5 whole entry): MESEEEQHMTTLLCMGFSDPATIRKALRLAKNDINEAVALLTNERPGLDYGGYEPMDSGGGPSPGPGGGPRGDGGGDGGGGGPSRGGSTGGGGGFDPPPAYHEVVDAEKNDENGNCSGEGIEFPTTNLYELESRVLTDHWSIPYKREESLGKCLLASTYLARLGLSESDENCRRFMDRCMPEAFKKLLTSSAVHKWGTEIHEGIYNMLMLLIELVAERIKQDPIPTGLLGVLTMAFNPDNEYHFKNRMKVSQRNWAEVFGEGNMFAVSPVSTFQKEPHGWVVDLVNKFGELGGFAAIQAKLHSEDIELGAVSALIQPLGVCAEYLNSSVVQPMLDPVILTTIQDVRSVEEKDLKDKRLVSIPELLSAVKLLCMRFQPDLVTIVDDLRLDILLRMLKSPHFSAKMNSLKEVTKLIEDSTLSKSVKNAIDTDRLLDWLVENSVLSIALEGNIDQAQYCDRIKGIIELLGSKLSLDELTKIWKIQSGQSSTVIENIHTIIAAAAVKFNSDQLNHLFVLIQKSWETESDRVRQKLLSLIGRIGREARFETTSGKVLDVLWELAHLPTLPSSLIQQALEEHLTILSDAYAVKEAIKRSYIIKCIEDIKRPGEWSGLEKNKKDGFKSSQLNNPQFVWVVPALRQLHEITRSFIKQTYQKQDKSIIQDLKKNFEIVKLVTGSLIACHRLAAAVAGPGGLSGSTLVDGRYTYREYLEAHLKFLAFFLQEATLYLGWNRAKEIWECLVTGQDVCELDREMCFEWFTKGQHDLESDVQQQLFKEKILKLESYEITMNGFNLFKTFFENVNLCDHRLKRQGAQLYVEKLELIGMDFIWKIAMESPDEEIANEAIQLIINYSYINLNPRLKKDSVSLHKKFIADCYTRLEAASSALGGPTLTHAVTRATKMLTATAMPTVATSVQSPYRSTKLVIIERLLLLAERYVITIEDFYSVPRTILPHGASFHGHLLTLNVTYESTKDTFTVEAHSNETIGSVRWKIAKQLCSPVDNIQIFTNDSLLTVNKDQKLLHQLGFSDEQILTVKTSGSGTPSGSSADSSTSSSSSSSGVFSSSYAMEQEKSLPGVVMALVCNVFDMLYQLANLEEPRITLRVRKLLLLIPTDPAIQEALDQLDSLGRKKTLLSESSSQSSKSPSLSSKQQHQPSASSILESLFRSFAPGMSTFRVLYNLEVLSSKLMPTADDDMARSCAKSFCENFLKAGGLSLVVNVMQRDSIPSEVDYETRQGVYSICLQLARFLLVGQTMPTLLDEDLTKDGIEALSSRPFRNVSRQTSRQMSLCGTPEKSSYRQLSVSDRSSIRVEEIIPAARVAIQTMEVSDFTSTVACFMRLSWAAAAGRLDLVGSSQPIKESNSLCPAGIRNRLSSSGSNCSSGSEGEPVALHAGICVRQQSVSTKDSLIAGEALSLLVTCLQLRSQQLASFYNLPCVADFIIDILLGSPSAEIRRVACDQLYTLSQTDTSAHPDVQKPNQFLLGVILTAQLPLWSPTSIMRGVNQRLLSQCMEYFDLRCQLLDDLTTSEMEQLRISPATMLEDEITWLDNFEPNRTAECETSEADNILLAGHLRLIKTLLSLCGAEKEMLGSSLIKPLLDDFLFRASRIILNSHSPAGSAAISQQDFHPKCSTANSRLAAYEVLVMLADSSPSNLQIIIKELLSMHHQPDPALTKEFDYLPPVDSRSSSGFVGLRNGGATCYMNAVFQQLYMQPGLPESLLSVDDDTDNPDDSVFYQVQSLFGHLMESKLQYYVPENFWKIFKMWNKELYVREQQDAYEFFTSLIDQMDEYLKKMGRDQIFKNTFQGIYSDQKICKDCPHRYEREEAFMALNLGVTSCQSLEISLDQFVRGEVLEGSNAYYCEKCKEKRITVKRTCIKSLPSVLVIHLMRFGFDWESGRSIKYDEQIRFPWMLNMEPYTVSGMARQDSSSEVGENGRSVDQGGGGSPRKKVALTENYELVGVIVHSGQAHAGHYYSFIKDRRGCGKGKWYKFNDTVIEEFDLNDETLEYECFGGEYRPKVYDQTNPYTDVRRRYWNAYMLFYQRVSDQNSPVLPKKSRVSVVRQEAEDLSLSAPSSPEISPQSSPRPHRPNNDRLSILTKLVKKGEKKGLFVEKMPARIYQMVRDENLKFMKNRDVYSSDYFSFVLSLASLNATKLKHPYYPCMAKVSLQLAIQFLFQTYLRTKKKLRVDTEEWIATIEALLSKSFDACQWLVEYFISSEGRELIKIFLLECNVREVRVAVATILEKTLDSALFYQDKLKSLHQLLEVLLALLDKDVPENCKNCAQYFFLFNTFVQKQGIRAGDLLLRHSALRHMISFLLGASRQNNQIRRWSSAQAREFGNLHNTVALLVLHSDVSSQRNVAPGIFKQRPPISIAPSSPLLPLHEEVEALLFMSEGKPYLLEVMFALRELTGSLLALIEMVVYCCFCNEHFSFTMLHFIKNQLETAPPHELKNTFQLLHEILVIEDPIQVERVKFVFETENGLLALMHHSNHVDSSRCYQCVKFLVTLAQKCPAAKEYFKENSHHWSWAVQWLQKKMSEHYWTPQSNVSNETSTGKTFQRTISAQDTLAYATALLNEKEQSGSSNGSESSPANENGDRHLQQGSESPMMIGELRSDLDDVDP
Method in brief: as §1

[3] = target: T2, USP25 (UniProt Q9UHP3)
T2 sequence (whole entry): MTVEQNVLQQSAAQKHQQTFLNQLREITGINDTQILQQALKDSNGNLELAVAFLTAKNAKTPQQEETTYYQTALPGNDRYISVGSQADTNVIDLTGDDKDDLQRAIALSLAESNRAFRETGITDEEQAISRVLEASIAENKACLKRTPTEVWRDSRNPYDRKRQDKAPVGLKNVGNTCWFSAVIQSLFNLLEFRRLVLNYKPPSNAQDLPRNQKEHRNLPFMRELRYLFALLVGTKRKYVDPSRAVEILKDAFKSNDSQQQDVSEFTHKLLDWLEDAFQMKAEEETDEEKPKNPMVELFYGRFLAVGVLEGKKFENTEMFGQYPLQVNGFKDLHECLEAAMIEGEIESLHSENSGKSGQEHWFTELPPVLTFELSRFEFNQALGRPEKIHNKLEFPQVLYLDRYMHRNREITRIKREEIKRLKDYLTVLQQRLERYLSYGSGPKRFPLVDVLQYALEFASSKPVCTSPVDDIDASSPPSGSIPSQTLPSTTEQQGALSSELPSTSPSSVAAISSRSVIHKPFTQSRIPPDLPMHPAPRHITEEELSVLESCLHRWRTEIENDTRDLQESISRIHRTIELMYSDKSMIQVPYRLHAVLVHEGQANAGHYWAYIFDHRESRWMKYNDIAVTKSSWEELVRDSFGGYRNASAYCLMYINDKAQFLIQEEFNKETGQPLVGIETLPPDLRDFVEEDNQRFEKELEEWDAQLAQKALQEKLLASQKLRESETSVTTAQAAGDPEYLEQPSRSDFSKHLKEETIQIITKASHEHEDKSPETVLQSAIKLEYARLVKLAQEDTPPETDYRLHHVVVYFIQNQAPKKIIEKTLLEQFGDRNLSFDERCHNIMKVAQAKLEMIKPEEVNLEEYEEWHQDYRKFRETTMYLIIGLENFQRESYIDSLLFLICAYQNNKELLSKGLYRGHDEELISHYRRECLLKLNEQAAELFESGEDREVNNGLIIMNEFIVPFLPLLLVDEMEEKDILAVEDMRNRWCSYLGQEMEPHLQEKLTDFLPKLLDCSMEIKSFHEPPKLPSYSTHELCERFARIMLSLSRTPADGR
Method in brief: as §1

[4] = target: T3, USP28 (UniProt Q96RU2)
T3 sequence (whole entry): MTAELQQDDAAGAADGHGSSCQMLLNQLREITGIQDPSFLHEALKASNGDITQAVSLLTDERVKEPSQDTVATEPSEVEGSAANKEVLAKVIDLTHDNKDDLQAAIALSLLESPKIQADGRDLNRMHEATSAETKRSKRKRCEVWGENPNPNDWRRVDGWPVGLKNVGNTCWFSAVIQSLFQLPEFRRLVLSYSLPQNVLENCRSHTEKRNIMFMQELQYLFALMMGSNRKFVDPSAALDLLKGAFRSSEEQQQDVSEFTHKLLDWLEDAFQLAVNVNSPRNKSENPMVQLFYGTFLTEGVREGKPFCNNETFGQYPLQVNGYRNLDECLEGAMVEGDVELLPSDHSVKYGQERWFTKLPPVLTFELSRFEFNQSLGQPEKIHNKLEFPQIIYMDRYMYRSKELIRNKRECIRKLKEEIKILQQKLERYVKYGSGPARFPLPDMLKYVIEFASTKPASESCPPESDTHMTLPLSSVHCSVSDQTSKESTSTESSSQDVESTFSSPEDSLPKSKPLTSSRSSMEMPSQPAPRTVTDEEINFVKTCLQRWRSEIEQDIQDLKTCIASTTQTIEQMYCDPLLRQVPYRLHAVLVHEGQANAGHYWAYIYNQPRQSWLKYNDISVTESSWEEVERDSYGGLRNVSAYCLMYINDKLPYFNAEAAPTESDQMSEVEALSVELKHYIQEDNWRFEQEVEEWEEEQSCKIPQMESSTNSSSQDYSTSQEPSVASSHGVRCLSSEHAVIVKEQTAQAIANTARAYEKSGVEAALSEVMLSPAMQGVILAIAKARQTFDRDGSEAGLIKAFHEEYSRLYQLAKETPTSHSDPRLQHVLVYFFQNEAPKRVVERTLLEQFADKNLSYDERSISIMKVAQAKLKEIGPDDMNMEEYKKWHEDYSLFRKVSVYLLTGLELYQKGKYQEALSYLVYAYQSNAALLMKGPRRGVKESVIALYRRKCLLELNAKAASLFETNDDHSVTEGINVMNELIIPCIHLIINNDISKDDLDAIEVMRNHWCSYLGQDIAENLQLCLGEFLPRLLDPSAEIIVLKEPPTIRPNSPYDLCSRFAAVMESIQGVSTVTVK
Method in brief: as §1

Measured: log2 ratio of Biotin-Ahx-Ub-VS probe labelling

CC(NC(=O)CCl)c1cccc2ccccc12 (centres undefined)
inactive: [1] -0.242 | [2] -0.343 | [3] -0.33 | [4] -0.501
